Source: PubChem BioAssay (The Scripps Research Institute Molecular Screening Center)
hgDAF-12 ag – hgDAF-12 agonism, primary luciferase screen | HEK293 GAL4-hgDAF12 UAS-luciferase reporter, agonist luminescence; normalized to butyrate control | activation, % at 6.8 µM | 370,000 compounds, 1.8% hits;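 active = activation above a cutoff set at the mean of all screened compounds plus 3 SD, cut at about 10% in these data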
ssDAF-12 act – activates DAF-12 receptor from parasite S. stercoralis; HEK293 ssDAF-12/GRIP1 lit1-tk-luc reporter, luminescence; % of 3 µM dafachronic acid response; activation, % at 6.8 µM; 370,000 compounds, 1% hits;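 active = activation above the mean over all tested compounds plus 3 SD, cut at about 0.9% in these data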
DAX1 inh-1 – inhibits human nuclear receptor DAX1; P51843; HEK293 Gal4-DAX1 luciferase reporter, luminescence; inhibition, % at 6.75 µM; 340,000 compounds, 0.99% hits; AID 504766;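 active = inhibition above the mean over all tested compounds plus 3 SD, cut at about 4.2% in these data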;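 also: inhibition shows as a rise in luminescence from relieved DAX1 repression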
DAX1 inh-2 – DAX1 (NR0B1) inhibition, primary screen; AID 652010; HEK293T StAR-luciferase reporter, SF-1/DAX-1 repression relief; inhibition, % at 6.8 µM; 370,000 compounds, 1.1% hits;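 active = inhibition above the mean over all tested compounds plus 3 SD, cut at about 3.6% in these data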;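 also: higher inhibition means more luminescence from relief of DAX-1 repression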
hcDAF12 agonist – H. contortus DAF-12 activation, primary screen. HEK293 hcDAF-12 lit1-tk-luc reporter, luminescence; 0% DMSO, 100% Δ7-dafachronic acid. activation, % at 6.8 µM. 370,000 compounds, 1.4% hits. AID 652067;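 active = activation above the mean of all tested compounds plus 3 SD, cut at about 5.5% in these data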
LXR ag – LXR-beta agonism as hcDAF-12 counter-screen; shares compounds with hcDAF12 agonist; 3,400 tested, under 10 active; HEK293 Gal4-LXR tk-luc reporter, luminescence, 24 h; normalized: DMSO 0%, positive control 100%; activation, % at 6.8 µM;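 active = mean percent activation of the reporter above a cutoff set as the average over tested compounds plus their standard deviation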
Target sequence (P55055 whole entry, looked up, the tested form may be a part): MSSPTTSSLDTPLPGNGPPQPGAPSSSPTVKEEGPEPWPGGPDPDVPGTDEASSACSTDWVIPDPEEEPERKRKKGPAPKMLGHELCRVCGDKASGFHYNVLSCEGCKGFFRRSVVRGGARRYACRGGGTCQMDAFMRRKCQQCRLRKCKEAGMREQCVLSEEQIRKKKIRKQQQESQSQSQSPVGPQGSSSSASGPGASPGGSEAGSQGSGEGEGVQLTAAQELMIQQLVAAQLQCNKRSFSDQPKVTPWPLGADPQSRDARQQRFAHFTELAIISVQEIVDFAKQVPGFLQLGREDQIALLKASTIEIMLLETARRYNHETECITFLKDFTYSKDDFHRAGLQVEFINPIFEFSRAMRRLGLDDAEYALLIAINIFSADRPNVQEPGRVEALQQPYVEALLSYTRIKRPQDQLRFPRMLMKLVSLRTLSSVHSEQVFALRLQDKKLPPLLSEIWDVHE
hcDAF12 conf – confirmation of H. contortus DAF-12 agonists; shares compounds with hcDAF12 agonist; HEK293 hcDAF-12 lit1-tk-luc reporter, luminescence; % of Δ7-dafachronic acid response; activation, % at 6.8 µM; 3,400 compounds, 61% hits; AID 743032;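 active = mean activation across triplicate tests above the threshold derived from the earlier primary screen, cut at about 5.5% in these data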
A number is an active result; - = inactive; . = no result given. In the library only some 4.1% were active in any assay of this set; here they are far more common.

SMILES	hgDAF-12 ag	ssDAF-12 act	DAX1 inh-1	DAX1 inh-2	hcDAF12 agonist	LXR ag	hcDAF12 conf
CNc1ccccc1-c1nc2ccccc2n(C)c1=O	-	-	-	-	-	.	.
CN1CCCCC(NC(=O)CCCl)C1=O (stereo not drawn)	-	-	.	-	-	.	.
O=S1(=O)N[C@H](Cc2ccccc2)COc2cc(F)ccc21	-	-	.	-	-	.	.
O=C(NNc1nc2ccccc2s1)c1ccc(F)cc1	-	2.1	-	-	9.6	-	-
CN(C)C(CNC(=O)CCS(=O)(=O)c1ccccc1)c1ccccc1 (stereo not drawn)	-	-	-	-	8.9	-	7.1
S=C(Nc1ccc(Cl)cc1)OC1CCC12CCC(c1ccccc1)CC2 (stereo not drawn)	-	-	.	-	-	.	.
CCN1CCN(c2ncnc3c2cnn3-c2ccccc2)CC1	-	-	-	-	-	.	.
CCOC(=O)[C@@]12CCC3=C1N(CCC3)C(=O)[C@H](CC(=O)N1CCN(C(=O)C3CC3)CC1)C2	-	-	.	-	-	.	.
Cc1nnc(SCc2nc3ccccc3s2)n1-c1ccccc1	-	1.2	-	-	7.6	-	9.5
CCCC(=O)OC12CCCN(C1)/C(=C/c1cccc(Cl)c1)C2 (stereo not drawn)	-	-	.	-	-	.	.
O=C(NCCc1c[nH]c2ccccc12)OCc1cn(Cc2cccc(F)c2)nn1	-	-	.	-	-	.	.
COc1ccc2c(c1)[C@@]1(OCCC=C[C@H]1C)C(=O)N2Cc1ccc(F)cc1	-	-	.	-	-	.	.
O=C(NC1CCCCN(Cc2cccc(Cl)c2)C1=O)c1cccc(C(F)(F)F)c1 (stereo not drawn)	-	-	.	-	-	.	.
CC(=O)c1cccc(NC(=O)c2cnccn2)c1	-	-	-	-	-	.	.
O=C(Nc1ccccc1Cl)c1cc2ccccc2o/c1=N\O	13	2.1	4.7	-	11	-	13
CCC(=O)Nc1ccc(NC(=O)c2ccccc2)nc1	11	1.0	-	4.1	7.0	-	-
CC(=O)Nc1cccc2ccc(O)cc12	-	-	-	-	6.7	-	-
CC(=O)N1Cc2cc(C(=O)NCC(F)(F)F)nc(-c3cccc(-c4cc5ccccc5o4)c3)c2[C@@H]1CCO	-	-	.	-	-	.	.
Cc1cc(-c2ccccc2)n2ncc(-c3ccccc3)c2n1	-	-	-	3.9	11	-	20
O=C1C(C=NCc2ccco2)=C(O)c2ccccc21	15	1.4	4.3	-	13	-	12
N#CC1=C(N)C(C#N)(C#N)C2(C(=O)Nc3ccccc32)C2CCCC=C12 (stereo not drawn)	-	-	-	-	6.8	-	-
Cc1ccc(/C=C2\OC(=O)c3ccccc32)cc1	-	-	-	-	8.4	-	8.5
Cc1nn(-c2ccccc2)c(C)c1C=NNC(=O)CSc1nc2ccccc2n1C	-	-	.	-	-	.	.
COc1ccc(NC(=O)Nc2nnc(-c3ccccc3F)s2)cc1	-	-	-	-	-	.	.
c1ccc(Cn2c(SCC3CCC3)nnc2-c2cccnc2)cc1	-	-	.	-	-	.	.
SMILES	hgDAF-12 ag	ssDAF-12 act	DAX1 inh-1	DAX1 inh-2	hcDAF12 agonist	LXR ag	hcDAF12 conf
COc1ccc(-c2nc3cc(C)c(Br)c(C)n3c2Cc2ccccc2)cc1OC	-	-	.	-	-	.	.
O=C(NCCc1ccccc1)c1ccccc1C(=O)NCCc1ccccc1	-	-	.	-	-	.	.
Cc1cc(NC(=O)CCl)n(-c2nc3ccccc3s2)n1	-	-	-	-	6.8	-	-
O=C(Nc1cccc([N+](=O)[O-])c1)c1cc2ccccc2cc1O	-	-	-	-	-	.	.
COC(=O)c1ccc(OCC(=O)c2ccccc2)cc1	11	1.3	-	-	9.0	-	-
Cc1cc(N2CCOCC2)n2ncc(-c3ccccc3)c2n1	-	-	-	-	9.4	-	16
Cc1ccc(NC(=O)Nc2cccc(C)n2)cc1	-	1.4	-	-	14	-	12
Cc1nnc(SCc2nc3ccccc3s2)n1N	-	1.0	-	4.1	9.5	-	12
COc1cccc(OC)c1C(=O)NC(=S)Nc1ccc2c(c1)Cc1ccccc1-2	-	-	-	-	-	.	.
CSCCC(c1nc2ccccc2[nH]1)n1c(/C=C/c2ccc(Cl)cc2)nc2ccccc21 (stereo not drawn)	-	-	.	-	-	.	.
C#Cc1ccc2c(c1)COc1c3ccccc3nn1-2	12	1.8	-	-	11	-	8.3
C/C(CC(=O)Nc1ccc(Cl)c(C(F)(F)F)c1)=N\NC(=O)c1ccccc1O	-	1.4	-	-	10	-	-
CCOc1ccc(N2C(=O)C(=O)/C(=C(/O)c3ccccc3)C2c2ccccc2[N+](=O)[O-])cc1 (stereo not drawn)	-	1.3	-	-	9.4	-	-
C=CCn1c(=O)c2ccccc2n2c(SCC(=O)O)nnc12	-	-	-	-	-	.	.
N/C(=N\OC(=O)c1ccc(Cl)cc1Cl)c1ccccn1	-	-	-	-	-	.	.
O=C(COC(=O)c1ccccc1Br)NCCN1C(=O)CSC1=O	-	-	-	-	-	.	.
Cc1ccc(Nc2nc(N)c3ccccc3n2)cc1Cl	12	3.6	-	-	12	-	15
O=C(N/N=C/c1cn(-c2ccccc2)nc1-c1cc2ccccc2o1)c1cccnc1	-	1.2	-	-	8.6	-	11
Cc1ccc(S(=O)(=O)N2CCC(c3nc4ccccc4o3)CC2)s1	-	-	.	-	-	.	.
Cc1ccc(NC(=O)CSc2cn[nH]n2)cc1	-	-	-	-	7.0	-	-
Cc1ccc(S(=O)(=O)N2C=C(c3ccccc3)c3ccccc3-c3ccccc32)cc1	-	-	.	.	-	.	.
O=C(Nn1cnnc1)c1cc(-c2ccccn2)nc2ccccc12	-	1.3	-	-	11	-	-
COc1ccc2c(=O)c(-c3nc(C)cs3)coc2c1	14	1.1	-	4.1	7.0	-	14
CC(=O)N1N=C(c2ccccc2O)OC1(C)CC(=O)Nc1ccccc1 (stereo not drawn)	-	-	-	-	6.8	-	-
COc1ccccc1NC(=O)/C=C\C(=O)O	-	-	-	-	7.3	-	-
COc1ccc2nc3oc(C(=O)N4CCC(C(N)=O)CC4)cc3cc2c1	-	-	-	-	-	.	.
